Records with an inconclusive call do not appear. Values without a mark were called inactive. Calls of active or inactive are those of the source. The call rests on the fitted dose curve; in most records, active means well fitted activation curve with a large enough effect in the signal ratio in the repeat runs (not every such curve was filed as active); inconclusive means weak or mixed curves; inactive means flat fitted curve, though single readings scatter; the % refers to the signal ratio.
On the % scale 0 is the no-effect control and ±100 the full control effect.

A short description of the assay: qHTS assay to identify small molecule agonists of the TGF-beta/Smad signaling pathway (AID 1346859). To be noted: SBE-bla HEK293T, TGF-beta/Smad beta-lactamase reporter, 5 h; series mostly up to 76.8 µM. In a few lines:
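Smad-responsive beta-lactamase reporter cells (HEK 293T) received compounds from DMSO stocks after overnight attachment, were incubated 5 hr, then treated 2 hr with FRET substrate before dual-emission fluorescence measurement (405 nm excitation).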
On to `CC(CCc1ccc2c(c1)OCO2)NN` (stereo not drawn), for which the call was inactive.
In the case of `Cc1cc(S(=O)(=O)O)ccc1N=Nc1c(O)ccc2ccccc12`, the outcome was inactive.
Take `OC/C(Br)=C(\Br)CO`: the compound was called inactive.
Consider `CN1CCCN=C1/C=C/c1cccs1`, for which the call was inactive.
Turning to `CC1(C)C(=O)N(Br)C(=O)N1Cl`, the call was inactive.
The same measure, in the same setting: in the case of `CCC(C(=O)OCCOCCN(CC)CC)c1ccccc1` (stereo not drawn) it was “inactive”.
On to `O=C(O)c1cccc(O)c1`, for which the compound was classed as inactive.
Take `NC(=O)Nc1ccc(Cl)cc1`: the compound was classed as inactive.
The same measure, in the same setting: in the case of `O=C(O)c1ccc(CO)o1` it was “inactive”; in that of `CCCCCCOC(=O)C(C)C`, “inactive”; in that of `CCCCCCCCCCCC[N+](C)(C)CCCS(=O)(=O)[O-]`, “inactive”.
Same read-out and setting: the value for `CCCOCCOCCO` was “inactive”; that for `Cc1cc(O)c2c(O)c3c(O)cccc3cc2c1` was “inactive”.
With `Cn1c(=O)c2c(ncn2CC(=O)O)n(C)c1=O`, the outcome was inactive.
Regarding `CC#N`, the result was inactive.
On to `CO[C@H]1O[C@H](CO)[C@@H](O)[C@H](O)[C@H]1O`, for which the result was inactive.
In the case of `CCOC(=O)C(C)Oc1ccc(Oc2nc3ccc(Cl)cc3o2)cc1` (stereo not drawn), the result was inactive.
In the case of `Cc1oncc1C(=O)Nc1ccc(C(F)(F)F)cc1`, the compound was classed as inactive.
For the compound `CC1CN(c2cc3c(cc2F)c(=O)c(C(=O)O)cn3-c2ccc(F)cc2F)CCN1` (stereo not drawn), the activation is -2.82% [at 6.97 µM].
As to `COC(OC)(C(=O)c1ccccc1)c1ccccc1`, the result was inactive.
On the same count and under the same terms, in the case of `Cc1nc2ccccc2s1` it was “inactive”; in that of `CCOCCn1c(C2CCN(CCc3ccc(C(C)(C)C(=O)O)cc3)CC2)nc2ccccc21`, “inactive”; in that of `CC(=O)Nc1ccc(N)cc1`, “inactive”.
Take `CCC(=O)OC/C=C/c1ccccc1`: the result was inactive.
Turning to `CN1CCN(c2c(F)cc3c(=O)c(C(=O)O)cn4c3c2OCN4C)CC1`, the activation was -0.914% [at 15.8 µM].
Regarding `CCC(C)=O`, the compound was called inactive.
In the case of `O=S(=O)(c1ccccc1)c1ccc(Cl)cc1`, the result was inactive.
In the case of `O=C(CCC1CCN(Cc2ccccc2)CC1)c1ccc2c(c1)NCCCC2`, the compound was classed as inactive.
`CCn1nc(C)c2c1C(=O)NCC(c1ccc(O)cc1)=N2`: the compound was classed as inactive.
Turning to `CCc1nn(CCCN2CCN(c3cccc(Cl)c3)CC2)c(=O)n1CCOc1ccccc1`, the outcome was inactive.
Take `C[Si](NC1CCCCC1)(NC1CCCCC1)NC1CCCCC1`: the call was inactive.
`CC(C)(C)C(=O)C(Oc1ccc(Cl)cc1)n1ccnc1` (stereo not drawn): the result was inactive.
As for `Cc1cc2nc3ccc(=[N+](C)C)cc-3sc2cc1N`, the result was inactive.
As for `CN(C)C(=O)Nc1ccc(Oc2ccc(Cl)cc2)cc1`, the compound was classed as inactive.
`Nc1nc(Cl)nc2c1ncn2[C@@H]1O[C@H](CO)[C@@H](O)[C@@H]1F`: the call was inactive.
Consider `CCOc1cc(N)c(Cl)cc1C(=O)NCC1CN(Cc2ccc(F)cc2)CCO1` (stereo not drawn), for which the compound was called inactive.
`CC(=O)OCC(=O)[C@H]1CC[C@H]2[C@@H]3CCC4=CC(=O)CC[C@]4(C)[C@H]3CC[C@]12C`: the compound was classed as inactive.
Regarding `Cc1cc(OI)c(C(C)C)cc1-c1cc(C(C)C)c(OI)cc1C`, the compound was called inactive.

For the origin of these results see PubChem BioAssay (Tox21).
